According to article PMC4336329 (PLoS ONE, 2015):
Out of some 310,000 compounds screened, about 14,000 (4.5%) showed an effect of 50% or more. Effects have a minus sign here. This is one part of a sample in which strong results are shown more often than they occur.

molecular target: human ether-à-go-go-related gene (hERG) potassium channel (human, UniProt Q12809); experiment: primary screen, population patch clamp on CHO cells stably expressing hERG; higher = less effect of the substance
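Further: peak tail current of the secondary pulse compared with the same well before compound.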

Chain of human ether-à-go-go-related gene (hERG) potassium channel (Q12809 whole entry, looked up): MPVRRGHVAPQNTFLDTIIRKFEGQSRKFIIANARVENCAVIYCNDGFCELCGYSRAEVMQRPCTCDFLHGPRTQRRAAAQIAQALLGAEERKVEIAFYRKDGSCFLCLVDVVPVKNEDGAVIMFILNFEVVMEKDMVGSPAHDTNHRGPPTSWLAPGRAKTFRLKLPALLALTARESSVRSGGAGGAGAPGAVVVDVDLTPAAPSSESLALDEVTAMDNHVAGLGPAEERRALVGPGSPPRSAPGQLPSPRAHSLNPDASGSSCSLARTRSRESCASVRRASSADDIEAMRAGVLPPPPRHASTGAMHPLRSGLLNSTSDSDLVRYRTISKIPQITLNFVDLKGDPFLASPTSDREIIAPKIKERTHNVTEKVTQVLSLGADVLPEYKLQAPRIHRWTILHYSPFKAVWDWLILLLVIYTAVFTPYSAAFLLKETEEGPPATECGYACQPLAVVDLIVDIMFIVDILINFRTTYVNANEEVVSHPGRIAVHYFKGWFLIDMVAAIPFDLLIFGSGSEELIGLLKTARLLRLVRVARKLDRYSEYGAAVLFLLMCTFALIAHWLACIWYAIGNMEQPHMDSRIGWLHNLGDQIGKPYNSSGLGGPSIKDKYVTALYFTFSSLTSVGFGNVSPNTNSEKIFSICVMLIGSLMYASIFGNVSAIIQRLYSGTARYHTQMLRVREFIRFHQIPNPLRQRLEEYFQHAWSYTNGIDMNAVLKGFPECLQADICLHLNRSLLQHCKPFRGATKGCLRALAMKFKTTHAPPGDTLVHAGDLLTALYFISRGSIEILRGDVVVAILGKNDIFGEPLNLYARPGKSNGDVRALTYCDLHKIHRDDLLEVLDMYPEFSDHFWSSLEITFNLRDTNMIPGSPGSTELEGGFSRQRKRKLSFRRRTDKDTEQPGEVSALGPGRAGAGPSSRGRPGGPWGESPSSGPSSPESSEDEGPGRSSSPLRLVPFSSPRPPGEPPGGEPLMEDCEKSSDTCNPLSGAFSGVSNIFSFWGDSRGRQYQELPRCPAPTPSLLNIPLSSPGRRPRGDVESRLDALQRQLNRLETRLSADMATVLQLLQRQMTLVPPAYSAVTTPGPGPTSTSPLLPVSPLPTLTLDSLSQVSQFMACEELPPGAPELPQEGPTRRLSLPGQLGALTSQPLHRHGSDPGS

Compound	hERG current change (%, negative = inhibition) at 10uM
CCOc1ccc(S(=O)(=O)N2CCOCC2)cc1NC(=O)CSCc1ccc(C)cc1	-53.2%
CCOC(=O)C1CCN(C(=O)/C(=C/c2ccccc2)NC(=O)c2ccccc2)CC1	-30%
Cc1ccc(OCC(=O)N2N=C(c3ccc(Cl)cc3)CC2c2ccco2)c([N+](=O)[O-])n1 (centres unmarked)	-63.3%
COc1ccc(S(=O)(=O)N2CCOC2CNC(=O)C(=O)NCCCN2CCOCC2)cc1OC (centres unmarked)	8.41%
CC(C)n1cc(CN2CCC(C(=O)Nc3cccc(-c4cscn4)c3)CC2)cn1	-32.8%
Cc1cc(C(=O)NNc2c(Cl)cccc2Cl)no1	3.46%
Cc1ccc(CSCC(=O)N2CCN(c3ccccc3)CC2)cc1	-9.06%
Cc1ccccc1N1CCN(CCCCN2C(=O)C3CCCN3C2=O)CC1.Cl.O (centres unmarked)	-65.4%
O=C(Cn1c(=O)oc2ccccc21)N1CCCC1	14.4%
O=C(COC(=O)c1c[nH]c(=O)[nH]c1=O)NCc1ccccc1	-12.2%
Cc1ccccc1/C=N/NC(=O)Cc1ccc(Cl)cc1	17%
Cn1cc(CN2CCCC(C(=O)c3ccc(-c4ccccc4)cc3)C2)cn1 (centres unmarked)	-34.4%
O=C(CCCn1c(=O)[nH]c2cc(Cl)ccc2c1=O)NCCCN1CCCC1	14.6%
Cc1ccc(-c2csc(NC(=O)CSc3nc(C)cc(=O)[nH]3)n2)cc1	1.07%
CCN(CC)CCn1c2c(c(SCC(=O)Nc3ccccc3Cl)nc1=O)CCC2	-59.8%
S=C(NCc1ccco1)Nc1cccc(Cl)c1	-6.16%
COCCNC(=S)NC1CC2CCC(C1)N2Cc1ccccc1 (centres unmarked)	2.78%
Cc1ccc(NC(=O)CCN2CCN(C/C=C/c3ccccc3)CC2)cc1.Cl	-90.9%
O=C(OCn1nnc2ccccc2c1=O)c1cc(-c2ccccc2)nc2ccccc12	6.74%
CC(C)(C)NC(=O)CN(C(=O)CCC(=O)Nc1nccs1)c1ccc(F)cc1	12.6%
COc1ccc(Cl)cc1NC(=O)CN1CCN(S(=O)(=O)N2CCOCC2)CC1	-55.9%
O=C(NCCO)/C(=C/c1cccc([N+](=O)[O-])c1)NC(=O)c1ccco1	26.5%
O=C(CN1CCC(NC(=O)Nc2ccccc2)CC1)Nc1ccccc1F	-18.3%

Compound	hERG current change (%, negative = inhibition) at 10uM
CCOC(=O)c1sc2nc(C)nc(N3CCN(c4ncccn4)CC3)c2c1C	1.82%
O=C(/C=C/c1ccc(Cl)cc1)N1CCN(c2ccc(Cl)cc2[N+](=O)[O-])CC1	-92.9%
Cc1nc2ccccn2c1C(=O)N/N=C/c1ccc(CNC(=O)C(=O)Nc2ccccc2)o1	-50.3%
COCCCNC(=O)CCc1nnc2ccc(N3CCC(C)CC3)nn12	10.9%
CCOC(=O)c1cc(-c2ccncc2)nc2c1c(C)nn2C	-14.8%
COc1ccc(C(=O)NCc2ccc(N3CCN(C)CC3)cc2)cc1	5.1%
Cc1ccc(OCCOC(=O)c2c(-c3ccccc3)noc2C)cc1	7.59%
Cc1ccc(Nc2nnc(-c3ccc4c(c3)OCO4)o2)c(C)c1	19.8%
CCC(=O)N1CCN(c2c(Cl)cccc2[N+](=O)[O-])CC1	-13.5%
COc1cc2c(cc1OC)C(c1ccccc1)N(C(=O)c1ccccc1)CC2 (centres unmarked)	-13.1%
CCOC(=O)c1[nH]c(C)c(C(=O)OCC(=O)N(CC)C2CCS(=O)(=O)C2)c1C (centres unmarked)	-8.58%
CCOC(=O)C1CCN(C(=O)COc2cc(C)c(Br)cc2C)CC1	-54.7%
COc1cccc(C(=O)C2CCCN(Cc3cnn(C(C)C)c3)C2)c1 (centres unmarked)	-43.6%
O=C(c1ccc2ccccc2c1)N1CCN(c2ccccn2)CC1	-20%
CCOc1ccccc1NC(=O)CCNS(=O)(=O)c1ccccc1	17.6%
CCC(=O)N1CCN(CCN=CC2=C(O)CC(c3ccc(OC)cc3)CC2=O)CC1 (centres unmarked)	5.11%
CN(C)C(CNC(=O)c1ccccc1OCc1ccc(Cl)cc1)c1ccco1 (centres unmarked)	-60.3%
C=C1C(=O)[C@@]23[C@H](O)C[C@@H]4C(C)(C)CC[C@H](O)[C@@]4(C)[C@@H]2CC[C@@H]1[C@H]3O	-9.9%
O=C(O)C(=O)O.c1ccc(CCN(Cc2ccccc2)C2CCN(C3CCCC3)CC2)cc1	-77%
COc1ccc(-c2cc(C)no2)cc1S(=O)(=O)NCc1cccc(C)c1	-41.5%
CCCCOc1cccc(C(=O)Nc2ccccc2N2CCCC2)c1	5.59%
Cc1ccc(-c2nn3nnnc3c3ccccc23)cc1C	-1.31%
COc1ccc(CCNC(=O)C(=O)NCc2ccc(C)cc2)cc1OC	-1.57%

Compound	hERG current change (%, negative = inhibition) at 10uM
Clc1ccccc1-c1nnc2sc(-c3cccs3)nn12	-4.57%
N#Cc1ccc(CSc2nnc(-c3c[nH]c4ccccc34)n2-c2ccccc2)cc1	5.38%
CC1CN(C(=O)CCC(=O)NC2CCN(Cc3ccccc3)CC2)c2ccccc2O1 (centres unmarked)	-26.7%
Cc1nn(Cc2c(F)c(F)c(F)c(F)c2F)c(C)c1NC(=O)c1cccc(COc2ccc(Cl)cc2)c1	2.49%
O=C(CSc1nnc(-c2ccco2)c(-c2ccco2)n1)c1ccccc1	4.5%
O=C(NC1CCCC1)C1(c2ccccc2)CCN(S(=O)(=O)c2ccccc2)CC1	-6.14%
CCOC(=O)/C(C#N)=C1\CCCN1CC(N)=S	2.57%
COc1ccc(C2=CC(c3ccc(C)cc3)n3nnnc3N2)cc1 (centres unmarked)	-6.67%
Cc1nc2ccccn2c1CN(C)C(=O)C1CCC(=O)N(Cc2cccc(F)c2)C1 (centres unmarked)	-80.2%
CN1CCN(CC(=O)Nc2ccc(OCc3ccccc3)cc2)CC1.Cl	-9.11%
CCCN(CCC)CCCNC(=O)c1cn(C)c2ccc(S(=O)(=O)N(C)C3CCCCC3)cc2c1=O	-73.7%
O=C(CCc1nnc2ccc(NCc3ccco3)nn12)Nc1ccc(F)cc1F	-4.76%
CC(C)N(Cc1ccc(F)cc1)C(=O)c1cc2ccccc2oc1=O	19.5%
CCNc1nc(NC(C)C)nc(N2CC(=O)N(CC(=O)OCC)C2=N)n1	-13.9%
O=C(CN1CCN(C(=O)c2cccc(S(=O)(=O)N3CCCC3)c2)CC1)Nc1ccccc1Cl	-66.8%
COc1cccc(CNS(=O)(=O)c2ccc3c(c2)CC(C)N3C(=O)C2CC2)c1 (centres unmarked)	18.5%
CN(C)S(=O)(=O)c1cccc(C(=O)OCC(=O)Nc2sccc2C#N)c1	-2.79%
O=C(CSc1ccccc1C(=O)NCc1ccccc1)NC1CCCCCCC1	-8.1%
CCOc1ccc(NC(=O)C(=O)NCCN2CCN(C(=O)c3ccc(C)cc3)CC2)cc1	-75.2%
COc1ccc(CCNC(=O)c2ccc(CS(=O)Cc3ccc(Cl)cc3)o2)cc1OC (centres unmarked)	-26.7%
O=C(Nc1ccccc1)Nc1ccccc1-n1ccnc1	-18.2%
CC(=O)c1ccc(NC(=S)N(Cc2ccccc2)C(C)C2CC2)cc1 (centres unmarked)	5.51%
COc1ccc(S(=O)(=O)NCc2ccco2)c2ccccc12	-9.68%

Compound	hERG current change (%, negative = inhibition) at 10uM
CCn1c(SCc2ccc([N+](=O)[O-])cc2)nnc1C(C)NC(=O)c1ccccc1Br (centres unmarked)	-27.6%
O=C(Nc1cc(Cl)cc(Cl)c1)C(NCCCO)c1ccccc1 (centres unmarked)	3.1%
Cc1c(-c2ccccc2)oc2c(C(=O)N3CCN(c4ccc([N+](=O)[O-])cc4)CC3)cccc2c1=O	-75.4%
c1cc(C(c2nnnn2C2CCCCC2)N2CCN3CCCC3C2)ccn1 (centres unmarked)	-1.98%
O=C(NCC1(N2CCCCC2)CCCCC1)c1cccc(S(=O)(=O)Nc2ccc(F)cc2)c1	-64%
O=C(Nc1ccc(-c2n[nH]c(=S)o2)cc1)c1ccccc1	15.6%
O=S(=O)(Cc1ccccc1)N1CCN(Cc2ccc(F)cc2Cl)CC1	4.56%
Cc1ccc(Cl)cc1N1CCN(CC(=O)Nc2ccc3[nH]c(=O)[nH]c3c2)CC1	11.1%
CCOC(=O)CCc1c(C)nc(SCc2ccc(C(=O)O)cc2)c(C#N)c1C	-11.7%
COc1ccc(N2CC(C(=O)Nc3c4c(nn3-c3ccc(OC)cc3)CS(=O)(=O)C4)CC2=O)cc1 (centres unmarked)	21.4%
FC(F)(F)c1cc(Sc2ccccc2)nc(-c2ccccn2)n1	-19.3%
Cc1nn(Cc2ccccc2)c(C)c1NC(=O)c1cccs1	14%
CCCC(O)(CCN1CCOCC1)c1ccc(Cl)cc1 (centres unmarked)	3.77%
C[n+]1c2n(c3ccccc31)N=C(c1ccccc1)CS2.[Br-]	-47.3%
O=C(Nc1cccc([N+](=O)[O-])c1)Nc1ccc2c(c1)OCCO2	-1.17%
OCC1(Cc2ccccc2F)CCCN(CC2CCCCC2)C1 (centres unmarked)	-37.7%
C=CCSc1nc2ccccc2[nH]1	25%
COC(=O)C1CN(C(=O)COc2ccc(Cl)cc2Cl)c2ccccc2O1 (centres unmarked)	-2.51%
Cc1cc(C)nc(/N=C(\N)Nc2ccc(OCc3ccccc3)cc2)n1	-78.2%
O=C1OC(=O)c2c(Br)c(Br)c(Br)c(Br)c21	20.7%
CC1CN(C(=O)CCNC(=O)c2ccc(Br)cc2)CC(C)O1 (centres unmarked)	-4.12%
COC(=O)c1c(NC(=O)CN2CCN(Cc3ccc4c(c3)OCO4)CC2)sc(C)c1C.O=C(O)C(=O)O	-28.9%
O=C(Cc1c(O)c2ccccc2[nH]c1=O)NC1CCCCCC1	3.69%
